DT40 TDP1 CPT: DT40-hTDP1 cell growth loss with CPT. chicken DT40 Tdp1-/-;hTDP1 cells + 20 nM CPT, ATP luminescence, 48 h. Potency, µM (doses to about 46.2 µM), most hits filed as inhibitors. 12% of 420,000 active. AID 686979; note: nearly all actives have a fitted effect of over 55% in size
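Chicken DT40 Tdp1-/- cells complemented with human TDP1, 400 cells/well, exposed to compounds plus 20 nM camptothecin for at least 48 h at 37 C; viability read as ATP content by CellTiter-Glo luminescence.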
ClpP mod: qHTS Assay for Activators of ClpP; Potency, µM (top dose mostly 57.5 µM); ATP-dependent Clp protease proteolytic subunit (Bacillus subtilis (strain 168)), P80244; AID 651965, 2013; purified B. subtilis ClpP, FRET peptide cleavage, 20 min; 1.9% of 340,000 active; active = well fitted falling curve with a large enough effect; inconclusive = small, poorly fitted or top-dose-only effect; inactive = no such curve, though single readings can be large or run the other way; note: the source files actives as falling curves though it sought activators and does not explain the sign; nearly all actives have a fitted effect of over 65% in size
Target sequence (P80244 whole entry, looked up): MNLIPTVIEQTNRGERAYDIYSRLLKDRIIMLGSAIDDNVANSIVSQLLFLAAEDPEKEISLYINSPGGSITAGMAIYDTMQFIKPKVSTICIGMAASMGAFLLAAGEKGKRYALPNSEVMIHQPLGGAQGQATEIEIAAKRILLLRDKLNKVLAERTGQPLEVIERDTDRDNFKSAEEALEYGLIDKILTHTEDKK
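Buffer: 100 mM Tris/HCl pH8, 100 mM KCl, 0.05% low protease BSA, 2.5% glycerol, 0.01% Tween-20. ClpP 10 microg/mL final; 20 min RT; delta FRET normalized to ADEP and DMSO controls.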
D3 ag: agonists of human D3 dopamine receptor. P35462. D3R DiscoveRx beta-arrestin cells, luminescence, 90 min. max activation, %. 0.58% of 410,000 active; in the data active = max activation above about 30%
Target sequence (P35462 whole entry, looked up): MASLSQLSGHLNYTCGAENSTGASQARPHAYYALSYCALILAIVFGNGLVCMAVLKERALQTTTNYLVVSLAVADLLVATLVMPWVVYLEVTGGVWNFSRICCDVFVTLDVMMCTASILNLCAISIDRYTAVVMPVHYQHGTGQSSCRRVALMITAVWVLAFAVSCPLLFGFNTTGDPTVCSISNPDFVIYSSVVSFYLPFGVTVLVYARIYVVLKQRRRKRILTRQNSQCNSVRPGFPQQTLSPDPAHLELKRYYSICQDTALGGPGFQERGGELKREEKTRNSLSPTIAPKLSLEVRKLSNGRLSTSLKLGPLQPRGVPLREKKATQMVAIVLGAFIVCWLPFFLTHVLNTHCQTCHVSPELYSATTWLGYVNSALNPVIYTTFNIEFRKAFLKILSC
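Cells at 1500/well, incubated overnight, then treated with pinned compounds (dopamine as control) for 90 min at 37 degrees C. DiscoveRx reagent added for 30 - 60 minutes at room temperature; luminescence read.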
DT40 TDP1 no CPT: qHTS for Inhibitors of human tyrosyl-DNA phosphodiesterase 1 (TDP1): qHTS in cells in absence of CPT | DT40 Tdp1-/- hTDP1 cells, no CPT, ATP luminescence, 48 h | Potency, µM (top dose mostly 46.2 µM), usual class: inhibitors | 15% of 420,000 active; note: nearly all actives have a fitted effect of over 55% in size
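Growth of hTDP1-complemented DT40 Tdp1-knockout cells is measured by ATP luminescence after at least 48 hr compound exposure at 37 °C, with DMSO substituting for the 20 nM CPT used in the parallel screen.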
DRD3 antagonist: D3 dopamine receptor (human) antagonism; P35462; D3R cells, DiscoveRx beta-arrestin luminescence, antagonist mode; active compounds read low; max response, negative = inhibition, %; 2.5% of 360,000 active; AID 652054; in the data active = max response below about -50%; inconclusive = no clear call, values can overlap the other calls
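Cells plated overnight at 1500 cells/well, then exposed to library compounds with dopamine controls for 90 minutes at 37 degrees C. DiscoveRx reagent added for 30–60 minutes at room temperature; luminescence read, quantitative HTS format.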
IL-1B inflam inh: blocks inflammasome-driven IL-1 beta release. THP-1 LPS/ATP IL-1B secretion, AlphaLISA, 16 h; active compounds read low. activity change, % at 57.5 µM. 4.7% of 360,000 active. AID 743279; in the data active = activity change below about -50%; inconclusive = mostly about -30% to -49%
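Secreted IL-1B measured by AlphaLISA bead assay after 16 h compound exposure of THP-1 cells; compounds (final up to 57.5 uM) added 1 h before LPS (250 ng/mL) and ATP (1.25 mM) stimulation; lower signal means less secretion.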
Hits are given with their value; – = inactive; ? = inconclusive; · = no result shown. This is a sample that favours compounds with a hit; in the whole collection about 21% have one here. Unless noted, calls come from the whole dose curve; as a rule, active = well fitted inhibition curve with a large enough effect; inconclusive = small, poorly fitted or top-dose-only effect; inactive = flat fitted curve, though single readings scatter.

SMILES	DT40 TDP1 CPT	ClpP mod	D3 ag	DT40 TDP1 no CPT	DRD3 antagonist	IL-1B inflam inh
C[C@]12CC[C@H](O)CC1=CCC1C2CC[C@]2(C)C(=O)CC[C@@H]12 (stereo partly specified)	30µM	·	·	30µM	·	·
O=S(=O)(c1ccccc1)C1CN1c1c(F)c(F)c(F)c(F)c1F (stereo unspecified)	–	–	–	?	–	–
C=CCn1c(O)c(N=Nc2c(C)n(C)n(-c3ccccc3)c2=O)c(=O)[nH]c1=S	16.4µM	–	–	9.2µM	-57.2	–
NC(Cc1ccc(F)cc1)c1csc(Nc2cnccn2)n1 (stereo unspecified)	?	–	–	?	–	?
O=C1/C(=C\c2ccc([N+](=O)[O-])cc2)N2CCC1CC2	–	·	–	?	–	-64
CN1C(=O)NC(=O)[C@]2(Cc3ccccc3N3CCN(c4ccccc4)CC32)C1=O (stereo partly specified)	?	–	–	?	–	–
Cc1cc(NC(=O)CCl)nn1C	23µM	–	–	15µM	–	-101
CCOc1cc2c(cc1OCC)-n1cccc1C(c1ccccc1F)NC2 (stereo unspecified)	?	·	–	18µM	–	?
CC(C)CCC(=O)O[C@H]1CC[C@H]2[C@@H]3CCC4=CC(=O)CC[C@]4(C)[C@H]3CC[C@]12C	–	·	–	–	·	·
COc1cccc(N2C(=O)NC(=O)/C(=C/c3ccc4c(c3)Cc3ccccc3-4)C2=O)c1	?	–	–	?	–	–
Cc1csc2nc(COC(=O)c3ccccc3NC(=O)c3ccc(F)cc3)cc(=O)n12	?	–	–	?	·	·
COc1ccc(C(=O)Oc2c(CN3CCOCC3)cc(Cl)c3cccnc23)cc1OC	5µM	–	–	5.6µM	–	–
O=C(CN1CCN(c2ccccc2)CC1)Nc1ccccc1C(=O)NCCc1ccccc1	?	–	–	?	–	–
N#CC1=C(N)Oc2c(c(=O)oc3ccccc23)C1c1ccncc1 (stereo unspecified)	–	–	–	–	–	–
CS(=O)(=O)c1ccc(C2=C(CNC(=O)c3nccs3)[C@H]3CC[C@@H](C2)N3CCOc2ccccc2)cc1	–	–	–	?	–	–
CCOc1cc(CNCCc2ccccc2F)ccc1OC	?	–	–	?	–	–
N/C(=N\[N+](=O)[O-])NCCCC(NC(=O)CNC(=O)c1ccccc1)C(=O)O (stereo unspecified)	–	·	–	–	–	–
Nc1ncnc2c1ccn2[C@@H]1O[C@H](CO)[C@@H](O)[C@H]1O	0.021µM	–	–	0.15µM	–	-110
CC[C@@H]([C@H](C)O)n1ncn(-c2ccc(N3CCN(c4ccc(OC[C@@H]5CO[C@@](Cn6cncn6)(c6ccc(F)cc6F)C5)cc4)CC3)cc2)c1=O	–	·	–	?	·	·
CCC(=O)N1CC(=O)Nc2ccc(F)cc2C1c1ccc(F)cc1 (stereo unspecified)	–	–	–	–	–	–
Cc1ccc(C(=O)Nc2nc3ccccc3[nH]2)cc1	?	·	–	18µM	–	–
ClCCN1CCSCC1	?	·	–	?	–	–
Cc1nc2cc(F)ccc2n1C1CCN(Cc2nnnn2CCc2ccccc2)CC1	16µM	–	–	?	–	?
O=C1COc2ccc(C(=O)COC(=O)Cc3ccccc3)cc2N1	–	·	–	–	–	–
Cc1ccc(S(=O)(=O)N2CN3CCN(C3)C2)cc1	16µM	–	–	?	–	–
SMILES	DT40 TDP1 CPT	ClpP mod	D3 ag	DT40 TDP1 no CPT	DRD3 antagonist	IL-1B inflam inh
CCOC(=O)[C@]12Cc3cc(OC)ccc3[C@H]1N(Cc1ccccc1)C(=O)c1cc(F)c(F)cc12	?	–	–	?	–	–
Cn1c(CCCC(=O)O)nc2cc(N(CCCl)CCCl)ccc21	?	·	–	19µM	·	·
ClCCN(CCCl)c1ccc(C=Cc2ccncn2)cc1	6.5µM	·	72	9.2µM	–	?
CC(C)OCCCNC(=O)c1c(N)n(CC2CCCO2)c2nc3ccccc3nc12 (stereo unspecified)	?	14µM	–	–	–	-64
Cc1ccccc1Cn1cnc2c(oc3ccccc32)c1=O	?	?	–	?	–	–
CC[n+]1c(-c2ccccc2)c2cc(N)ccc2c2ccc(N)cc21	0.16µM	–	–	0.15µM	–	-99
Cc1cccc(-n2c(/C=C\c3cccc(Br)c3)nc3ccccc3c2=O)c1	?	–	–	?	·	·
Cc1cc(OCC(=O)N[C@@H](Cc2ccccc2)C(=O)O)c2c3c(c(=O)oc2c1)CCCC3	–	–	–	–	–	–
NC(=O)OCCSc1nnc(-c2cccc(C(N)=S)c2)o1	?	–	–	?	–	–
CCCCC[C@@H]1CCCCC[C@@H](O)C[C@@H](O)[C@@H](O)/C=C/C(=O)O1	?	–	–	–	–	–
Cc1cc(NC(=O)CCl)on1	?	·	–	9.2µM	–	-105.9
O=C1NC(=O)N(Cc2ccco2)C(=O)/C1=C/c1ccc(-c2cccc([N+](=O)[O-])c2)o1	18µM	–	–	?	–	?
ClC1=CCC2CN(CCN3CCCCC3)CC2C1 (stereo unspecified)	–	–	–	–	-52.2	–
COc1ccc(C(C)=O)cc1CC1(C)C(=O)Nc2ccc(-c3ccccc3OC)cc21 (stereo unspecified)	?	–	–	?	–	–
CCN1CCN(c2nc3ccccc3s2)CC1	–	–	–	–	–	–
C[C@H]1CCC/C=C/C2C[C@H](O)C[C@H]2[C@H](O)/C=C/C(=O)O1 (stereo partly specified)	0.25µM	·	·	0.35µM	·	·
Brc1ccccc1Cn1c(-c2cncs2)nc2ccccc21	?	–	–	16µM	–	–
CCOc1cc2c(cc1OCC)-n1cccc1C(c1cccc(OCC)c1O)NC2 (stereo unspecified)	?	·	–	16µM	–	–
COC1=C(C)C(=O)C2=C(C1=O)C(CO)N1C(C#N)C3CC4C(C1C2N1CCOC41)N3C (stereo unspecified)	0.052µM	–	–	0.15µM	–	-103
C[N+]1(C)[C@@H]2CC[C@H]1CC(OC(=O)C(c1ccccc1)c1ccccc1)C2 (stereo partly specified)	?	–	–	?	–	–
COc1ccccc1OCCCn1cc(C=O)c2ccccc21	?	·	–	21µM	–	?
